Reference: PubChem BioAssay (EPA / NIEHS)
Results filed as inconclusive are left out. Calls of active or inactive are those of the source. The calls were made as follows, unless noted: active = hit-call score of the fitted dose curve at least 0.9, where 1 is the maximum; inconclusive = response in the unintended direction; inactive = score below 0.9.

Assays:
[1] = target: human Peroxisome Proliferator-activated Receptor alpha (PPARa), PPARA (gene 5465) (UniProt Q07869); experiment: ATG_PPARa_TRANS: Attagene TRANS-FACTORIAL HepG2 Assay for human Peroxisome Proliferator-activated Receptor alpha (PPARa) (AID 2283001);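 as to AC50: potency for gain of reporter signal over DMSO so agonist or activator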
Method in brief: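 HepG2 cells transiently transfected with multiplexed GAL4-UAS reporters driven by exogenous chimeric NR-Gal4 proteins; reporter mRNA measured after 24 h dosing. Read-out by RT-PCR, 6-FAM labelling, HpaI digestion and capillary electrophoresis; gain of signal versus DMSO.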

[2] = target: human Peroxisome Proliferator-activated Receptor delta (PPARd), PPARD (gene 5467) (UniProt Q03181); experiment: ATG_PPARd_TRANS: Attagene TRANS-FACTORIAL HepG2 Assay for human Peroxisome Proliferator-activated Receptor delta (PPARd) (AID 2283002)
Method in brief: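 Fluorescence from capillary electrophoresis of labelled RT-PCR reporter fragments gives the signal; DMSO sets baseline. Cells: HepG2 transiently carrying GAL4-UAS reporter units plus chimeric nuclear receptor-Gal4 proteins, exposed to chemicals for 24 h.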

[3] = target: Peroxisome proliferator-activated receptor gamma (Homo sapiens) (UniProt P37231); experiment: ATG_PPARg_TRANS: Attagene TRANS-FACTORIAL HepG2 Assay for human Peroxisome Proliferator-activated Receptor-gamma (PPARg) (AID 2283007)
Method in brief: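 Twenty-four hours after chemical dosing of transiently transfected HepG2 cells, isolated RNA was converted to cDNA, reporter sequences amplified and 6-FAM-labelled, then HpaI-digested and analysed by capillary electrophoresis. Signal increase against DMSO was fitted.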

[4] = target: Nuclear receptor subfamily 1 group I member 2 (Homo sapiens) (UniProt O75469); experiment: ATG_PXR_TRANS: Attagene TRANS-FACTORIAL HepG2 Assay for human Pregnane X Receptor (PXR) (AID 2283008)
Method in brief: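 Read-out is fluorescence of labelled reporter cDNA fragments separated by capillary electrophoresis after RT-PCR and HpaI digestion. Source: HepG2 cells carrying PXR-GAL4/UAS reporter constructs, treated 24 h; activity fitted upward relative to DMSO.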

[5] = target: human RAR-related Orphan Receptor beta (RORb), RORB (gene 6096) (UniProt Q92753); experiment: ATG_RORb_TRANS: Attagene TRANS-FACTORIAL HepG2 Assay for human RAR-related Orphan Receptor beta (RORb) (AID 2283010)
Method in brief: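 HepG2 cells transiently transfected with GAL4-UAS reporter units expressing chimeric NR-Gal4 protein; reporter mRNA measured 24 h after dosing by RT-PCR, 6-FAM labelling and capillary electrophoresis. Gain-of-signal fitted relative to DMSO baseline.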

[6] = target: human RAR-related Orphan Receptor gamma (RORg), RORC (gene 6097) (UniProt P51449); experiment: ATG_RORg_TRANS: Attagene TRANS-FACTORIAL HepG2 Assay for human RAR-related Orphan Receptor gamma (RORg) (AID 2283011)
Method in brief: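 Transient MRTU transfection of HepG2 (TRANS format, exogenous NR-Gal4 chimera). 24 h dosing. Total RNA → oligo(dT) RT → PCR → 6-FAM labelling → HpaI cut → CE. Gain vs DMSO.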

[7] = target: Retinoic acid receptor RXR-alpha (Homo sapiens) (UniProt P19793); experiment: ATG_RXRa_TRANS: Attagene TRANS-FACTORIAL HepG2 Assay for human Retinoid X Receptor alpha (RXRa) (AID 2283012)
Method in brief: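 HepG2 cells transiently transfected with GAL4-UAS reporter units and chimeric RXRa-Gal4 protein, treated 24 h. Reporter mRNA measured by RT-PCR, fluorescent labelling, HpaI digestion and capillary electrophoresis. Induction fitted against DMSO.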

[8] = target: human Thyroid Receptor alpha (THRa1), THRA (gene 7067) (UniProt P10827); experiment: ATG_THRa1_TRANS: Attagene TRANS-FACTORIAL HepG2 Assay for human Thyroid Receptor alpha (THRa1) (AID 2283014)
Method in brief: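 Transient HepG2 transfection, NR-Gal4 chimera driving GAL4-UAS reporters; 24 h compound exposure; total RNA, oligo(dT) RT, PCR, fluorescent primer extension, capillary electrophoresis. Upward direction vs DMSO control.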

[9] = target: human Retinoid X Receptor beta (RXRb), RXRB (gene 6257) (UniProt P28702); experiment: ATG_RXRb_TRANS: Attagene TRANS-FACTORIAL HepG2 Assay for human Retinoid X Receptor beta (RXRb) (AID 2283013)
Method in brief: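 HepG2 cells were transiently transfected with multiplexed GAL4-UAS reporters and a chimeric RXRb-Gal4 construct, then exposed for 24 h. Reporter mRNA was quantified by RT-PCR, FAM labeling, HpaI digestion and capillary electrophoresis; gain of signal was scored against DMSO.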

[10] = target: human Retinoic Acid Receptor beta (RARb), RARB (gene 5915) (UniProt P10826); experiment: ATG_RARb_TRANS: Attagene TRANS-FACTORIAL HepG2 Assay for human Retinoic Acid Receptor beta (AID 2283004)
Method in brief: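 Readout is reporter mRNA induction: RNA reverse-transcribed, PCR-amplified, FAM-labelled, HpaI-cut and resolved by capillary electrophoresis. Transiently transfected HepG2 cells carrying exogenous NR–Gal4 chimeras were dosed for 24 h; activity fitted upward relative to DMSO.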

[11] = target: Retinoic acid receptor alpha (Homo sapiens) (UniProt P10276); experiment: ATG_RARa_TRANS: Attagene TRANS-FACTORIAL HepG2 Assay for human Retinoic Acid Receptor alpha (RARa) (AID 2283005)
Method in brief: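 HepG2 transiently transfected with multiplex GAL4-UAS reporter units including a human RARa–GAL4 chimera; 24 h compound exposure. Reporter mRNA quantified by RT-PCR, 6-FAM labeling and capillary electrophoresis; gain of signal versus DMSO.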

[12] = target: human Retinoic Acid Receptor gamma (RARg), RARG (gene 5916) (UniProt P13631); experiment: ATG_RARg_TRANS: Attagene TRANS-FACTORIAL HepG2 Assay for human Retinoic Acid Receptor gamma (RARg) (AID 2283009)
Method in brief: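 HepG2 transiently transfected with GAL4-UAS reporter units and chimeric NR-Gal4 constructs; 24 h compound exposure. Reporter mRNA quantified by RT-PCR, FAM labeling, HpaI digestion and capillary electrophoresis; gain-of-signal versus DMSO.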

[13] = read-out: Intercellular Adhesion Molecule 1 (ICAM1), ICAM1 (gene 3383); experiment: BSK_3C_ICAM1: BioMAP Diversity Plus: 3C Assay for Intercellular Adhesion Molecule 1 (ICAM1) Biomarker Activity (AID 2283003; active = hit-call score of the fitted dose curve at least 0.9, where 1 is the maximum; inactive = score below 0.9); details: primary human endothelial cells (HUVEC); actives raise or lower the signal
Method in brief: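 HUVEC primary cells stimulated under 3C conditions; ICAM1 measured by ELISA 24 h after compound dosing. Curves fitted bidirectionally against the DMSO baseline. Overt cytotoxicity checked by SRB staining of parallel cultures.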

[14] = BSK_3C_Proliferation: Cell Proliferation Assessment in the BioMAP Diversity Plus: 3C Assay (AID 2283006; active = hit-call score of the fitted dose curve at least 0.9, where 1 is the maximum; inactive = score below 0.9); details: primary human endothelial cells (HUVEC)
Method in brief: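 Subconfluent HUVEC (3C system) cultured with chemical; relative cell number read at 48 h by sulforhodamine B total-protein staining (0.1% SRB after 10% TCA fixation, 560 nm). Bidirectional fit relative to DMSO.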

[15] = read-out: E-selectin (Homo sapiens) (UniProt P16581); experiment: BSK_3C_Eselectin: BioMAP Diversity Plus: 3C Assay for Eselectin Biomarker Activity (AID 2283015; active = hit-call score of the fitted dose curve at least 0.9, where 1 is the maximum; inactive = score below 0.9;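 also: cell surface E-selectin protein quantified by ELISA 24 h after dosing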); details: primary human endothelial cells (HUVEC); actives raise or lower the signal
Method in brief: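 HUVEC, 3C stimulation; compound exposure 24 h; E-selectin by ELISA; gain- or loss-of-signal fitted bidirectionally vs DMSO baseline.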

[16] = read-out: Interleukin-1 alpha (IL1a), IL1A (gene 3552); experiment: BSK_BE3C_IL1a: BioMAP Diversity Plus: BE3C Assay for Interleukin-1 alpha (IL1a) Biomarker Activity (AID 2283016; active = hit-call score of the fitted dose curve at least 0.9, where 1 is the maximum; inactive = score below 0.9); details: primary human bronchial epithelial cells; actives raise or lower the signal
Method in brief: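 Human primary bronchial epithelial cells, 24 h chemical exposure; IL-1a quantified by ELISA, fitted bidirectionally against DMSO. Cytotoxicity assessed in parallel by SRB total-protein staining at the time of measurement.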

[17] = read-out: Monocyte Chemoattractant Protein-1 (MCP1), CCL2 (gene 6347); experiment: BSK_3C_MCP1: BioMAP Diversity Plus: 3C Assay for Monocyte Chemoattractant Protein-1 (MCP1) Biomarker Activity (AID 2283017; active = hit-call score of the fitted dose curve at least 0.9, where 1 is the maximum; inactive = score below 0.9); details: primary human endothelial cells (HUVEC); actives raise or lower the signal
Method in brief: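 HUVEC, 3C system; 24 h chemical exposure; MCP-1 by ELISA; bidirectional curve fit vs DMSO baseline.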

[18] = read-out: Monocyte Chemoattractant Protein-1 (MCP1), CCL2 (gene 6347); experiment: BSK_4H_MCP1: BioMAP Diversity Plus: 4H Assay for Monocyte Chemoattractant Protein-1 (MCP1) Biomarker Activity (AID 2283018; active = hit-call score of the fitted dose curve at least 0.9, where 1 is the maximum; inactive = score below 0.9); details: primary human endothelial cells (HUVEC); actives raise or lower the signal
Method in brief: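 Human umbilical vein endothelial cells (4H system) exposed to chemicals for 24 h in 96-well format. MCP-1 measured by ELISA; bidirectional fitting against DMSO, with SRB total-protein staining in parallel cultures for cytotoxicity.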

[19] = read-out: Human Leukocyte Antigen - DR isotype (HLADR), HLA-DRA (gene 3122); experiment: BSK_3C_HLADR: BioMAP Diversity Plus: 3C Assay for Human Leukocyte Antigen - DR isotype (HLADR) Biomarker Activity (AID 2283019; active = hit-call score of the fitted dose curve at least 0.9, where 1 is the maximum; inactive = score below 0.9;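 also: ELISA of cell-surface HLA-DR on HUVEC 24 h after dosing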); details: primary human endothelial cells (HUVEC); actives raise or lower the signal
Method in brief: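 HUVEC, 3C stimulation, 24 h post-dose; HLA-DR by ELISA; bidirectional curve fit vs DMSO baseline; gain or loss of signal scored.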

[20] = read-out: Interleukin-8 (IL8), CXCL8 (gene 3576); experiment: BSK_3C_IL8: BioMAP Diversity Plus: 3C Assay for Interleukin-8 (IL8) Biomarker Activity (AID 2283020; active = hit-call score of the fitted dose curve at least 0.9, where 1 is the maximum; inactive = score below 0.9); details: primary human endothelial cells (HUVEC); actives raise or lower the signal
Method in brief: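 Primary human umbilical vein endothelial cells were dosed for 24 h. IL-8 was quantified by ELISA and fitted bidirectionally against DMSO. Cytotoxicity was assessed in parallel cultures by SRB staining at 560 nm.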

Measured: AC50

human RAR-related Orphan Receptor beta (RORb), RORB (gene 6096), sequence (Q92753 whole entry, looked up, the tested form may be a part): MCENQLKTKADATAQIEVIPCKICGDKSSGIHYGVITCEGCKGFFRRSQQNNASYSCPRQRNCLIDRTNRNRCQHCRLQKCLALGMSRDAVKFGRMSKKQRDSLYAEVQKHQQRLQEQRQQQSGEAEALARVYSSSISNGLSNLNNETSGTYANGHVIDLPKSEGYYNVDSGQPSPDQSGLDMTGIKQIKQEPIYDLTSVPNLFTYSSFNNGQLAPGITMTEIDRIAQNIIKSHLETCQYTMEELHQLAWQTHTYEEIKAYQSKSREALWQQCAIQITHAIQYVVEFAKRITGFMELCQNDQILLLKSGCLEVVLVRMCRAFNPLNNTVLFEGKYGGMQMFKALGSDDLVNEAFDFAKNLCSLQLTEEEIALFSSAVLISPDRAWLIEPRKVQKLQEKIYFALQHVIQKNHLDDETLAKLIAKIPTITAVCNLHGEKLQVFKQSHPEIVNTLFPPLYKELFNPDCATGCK
Nuclear receptor subfamily 1 group I member 2 (Homo sapiens), sequence (O75469 whole entry, looked up, the tested form may be a part): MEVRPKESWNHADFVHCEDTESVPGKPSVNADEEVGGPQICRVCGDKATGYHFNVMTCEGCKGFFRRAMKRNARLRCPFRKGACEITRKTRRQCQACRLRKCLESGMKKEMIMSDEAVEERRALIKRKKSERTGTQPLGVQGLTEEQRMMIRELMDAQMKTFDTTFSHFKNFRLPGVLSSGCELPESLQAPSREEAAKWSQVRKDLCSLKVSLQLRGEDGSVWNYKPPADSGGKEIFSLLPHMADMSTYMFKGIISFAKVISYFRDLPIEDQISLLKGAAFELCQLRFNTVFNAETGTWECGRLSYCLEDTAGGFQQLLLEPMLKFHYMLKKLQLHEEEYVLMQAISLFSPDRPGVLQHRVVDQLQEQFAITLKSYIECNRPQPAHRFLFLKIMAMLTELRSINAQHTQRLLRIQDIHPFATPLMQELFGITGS
human Retinoid X Receptor beta (RXRb), RXRB (gene 6257), sequence (P28702 whole entry, looked up, the tested form may be a part): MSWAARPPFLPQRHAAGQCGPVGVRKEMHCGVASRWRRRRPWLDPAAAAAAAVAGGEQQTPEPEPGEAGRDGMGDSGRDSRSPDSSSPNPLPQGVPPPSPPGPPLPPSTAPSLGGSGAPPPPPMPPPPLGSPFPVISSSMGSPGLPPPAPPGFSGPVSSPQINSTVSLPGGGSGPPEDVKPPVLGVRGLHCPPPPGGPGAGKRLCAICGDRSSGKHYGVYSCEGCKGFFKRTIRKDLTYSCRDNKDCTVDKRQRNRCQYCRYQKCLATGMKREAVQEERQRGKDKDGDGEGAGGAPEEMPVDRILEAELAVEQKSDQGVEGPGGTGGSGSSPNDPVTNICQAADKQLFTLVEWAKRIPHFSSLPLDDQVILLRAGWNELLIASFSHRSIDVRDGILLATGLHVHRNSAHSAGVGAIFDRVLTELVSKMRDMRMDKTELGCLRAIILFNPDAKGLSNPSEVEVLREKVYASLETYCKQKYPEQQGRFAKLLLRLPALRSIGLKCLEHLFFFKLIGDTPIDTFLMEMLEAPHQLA
human Peroxisome Proliferator-activated Receptor alpha (PPARa), PPARA (gene 5465), sequence (Q07869 whole entry, looked up, the tested form may be a part): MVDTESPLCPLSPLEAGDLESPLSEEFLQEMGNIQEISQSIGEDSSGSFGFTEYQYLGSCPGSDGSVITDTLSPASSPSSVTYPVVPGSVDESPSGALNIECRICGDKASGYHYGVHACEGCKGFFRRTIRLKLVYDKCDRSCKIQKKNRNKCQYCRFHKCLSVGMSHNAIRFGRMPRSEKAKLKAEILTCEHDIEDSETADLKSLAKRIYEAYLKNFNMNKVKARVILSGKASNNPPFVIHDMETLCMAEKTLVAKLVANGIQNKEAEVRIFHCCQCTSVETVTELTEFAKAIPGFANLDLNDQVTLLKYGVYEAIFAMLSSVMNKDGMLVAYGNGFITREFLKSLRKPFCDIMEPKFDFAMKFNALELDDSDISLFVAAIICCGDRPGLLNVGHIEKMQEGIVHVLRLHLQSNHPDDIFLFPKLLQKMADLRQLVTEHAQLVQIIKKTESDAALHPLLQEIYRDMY
Peroxisome proliferator-activated receptor gamma (Homo sapiens), sequence (P37231 whole entry, looked up): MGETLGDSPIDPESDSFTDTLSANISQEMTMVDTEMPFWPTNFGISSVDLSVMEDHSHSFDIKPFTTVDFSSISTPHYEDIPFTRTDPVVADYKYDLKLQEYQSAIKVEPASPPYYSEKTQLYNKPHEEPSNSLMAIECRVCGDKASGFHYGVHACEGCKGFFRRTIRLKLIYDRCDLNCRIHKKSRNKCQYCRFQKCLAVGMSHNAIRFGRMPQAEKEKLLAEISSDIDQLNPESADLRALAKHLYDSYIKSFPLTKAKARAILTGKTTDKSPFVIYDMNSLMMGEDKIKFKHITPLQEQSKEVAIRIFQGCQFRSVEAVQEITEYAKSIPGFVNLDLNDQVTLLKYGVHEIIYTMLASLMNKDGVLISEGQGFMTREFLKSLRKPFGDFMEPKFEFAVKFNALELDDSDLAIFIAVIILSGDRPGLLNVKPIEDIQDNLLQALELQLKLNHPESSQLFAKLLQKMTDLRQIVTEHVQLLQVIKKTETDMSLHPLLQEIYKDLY
human RAR-related Orphan Receptor gamma (RORg), RORC (gene 6097), sequence (P51449 whole entry, looked up, the tested form may be a part): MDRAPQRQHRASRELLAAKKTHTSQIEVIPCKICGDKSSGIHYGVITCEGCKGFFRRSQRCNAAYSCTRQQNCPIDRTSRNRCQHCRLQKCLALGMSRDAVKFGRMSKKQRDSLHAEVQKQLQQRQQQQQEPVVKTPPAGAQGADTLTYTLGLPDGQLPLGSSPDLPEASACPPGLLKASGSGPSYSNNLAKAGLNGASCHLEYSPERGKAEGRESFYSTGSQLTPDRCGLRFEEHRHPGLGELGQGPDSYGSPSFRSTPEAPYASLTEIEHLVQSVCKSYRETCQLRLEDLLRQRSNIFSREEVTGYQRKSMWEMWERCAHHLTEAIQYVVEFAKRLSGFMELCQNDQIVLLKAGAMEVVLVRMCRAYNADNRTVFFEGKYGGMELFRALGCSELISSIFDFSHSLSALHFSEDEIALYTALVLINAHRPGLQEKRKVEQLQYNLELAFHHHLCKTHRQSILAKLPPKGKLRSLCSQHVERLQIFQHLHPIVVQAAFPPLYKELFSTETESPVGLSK
human Thyroid Receptor alpha (THRa1), THRA (gene 7067), sequence (P10827 whole entry, looked up, the tested form may be a part): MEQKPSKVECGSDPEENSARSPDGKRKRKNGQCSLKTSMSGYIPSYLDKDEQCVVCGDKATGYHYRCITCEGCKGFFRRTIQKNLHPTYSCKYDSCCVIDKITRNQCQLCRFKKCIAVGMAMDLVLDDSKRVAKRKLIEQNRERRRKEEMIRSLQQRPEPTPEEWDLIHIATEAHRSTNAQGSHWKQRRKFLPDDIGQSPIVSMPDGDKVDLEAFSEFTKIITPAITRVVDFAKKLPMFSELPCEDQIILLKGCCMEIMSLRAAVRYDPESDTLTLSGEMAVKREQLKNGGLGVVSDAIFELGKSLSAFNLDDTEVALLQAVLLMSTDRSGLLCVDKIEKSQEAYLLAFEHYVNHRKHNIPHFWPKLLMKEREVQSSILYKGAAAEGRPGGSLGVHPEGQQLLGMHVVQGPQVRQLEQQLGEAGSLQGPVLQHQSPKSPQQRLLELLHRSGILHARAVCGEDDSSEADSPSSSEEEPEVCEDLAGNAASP
Retinoic acid receptor RXR-alpha (Homo sapiens), sequence (P19793 whole entry, looked up, the tested form may be a part): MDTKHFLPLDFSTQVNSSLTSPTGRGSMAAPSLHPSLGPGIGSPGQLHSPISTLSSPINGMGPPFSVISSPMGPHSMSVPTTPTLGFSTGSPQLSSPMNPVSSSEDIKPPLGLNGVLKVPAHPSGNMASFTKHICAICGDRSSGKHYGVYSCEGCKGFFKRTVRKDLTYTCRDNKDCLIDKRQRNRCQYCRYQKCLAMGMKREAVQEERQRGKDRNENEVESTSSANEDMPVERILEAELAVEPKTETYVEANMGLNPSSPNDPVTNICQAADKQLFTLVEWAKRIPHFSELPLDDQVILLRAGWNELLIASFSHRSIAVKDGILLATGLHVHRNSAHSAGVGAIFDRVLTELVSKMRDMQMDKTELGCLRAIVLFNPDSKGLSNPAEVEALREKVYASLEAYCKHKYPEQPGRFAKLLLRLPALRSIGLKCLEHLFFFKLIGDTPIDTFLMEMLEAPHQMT
human Peroxisome Proliferator-activated Receptor delta (PPARd), PPARD (gene 5467), sequence (Q03181 whole entry, looked up, the tested form may be a part): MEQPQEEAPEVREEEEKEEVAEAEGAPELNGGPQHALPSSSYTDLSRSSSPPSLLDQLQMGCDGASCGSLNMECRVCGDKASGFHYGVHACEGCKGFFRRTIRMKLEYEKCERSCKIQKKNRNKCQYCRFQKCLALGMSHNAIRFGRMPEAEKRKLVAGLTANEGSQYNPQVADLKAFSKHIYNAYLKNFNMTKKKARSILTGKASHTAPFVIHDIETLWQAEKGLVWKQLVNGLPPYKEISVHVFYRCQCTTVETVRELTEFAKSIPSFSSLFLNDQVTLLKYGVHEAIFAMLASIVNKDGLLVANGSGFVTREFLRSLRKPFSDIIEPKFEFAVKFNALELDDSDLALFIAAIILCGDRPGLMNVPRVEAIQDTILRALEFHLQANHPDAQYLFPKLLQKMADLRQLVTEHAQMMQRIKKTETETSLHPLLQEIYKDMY
Retinoic acid receptor alpha (Homo sapiens), sequence (P10276 whole entry, looked up, the tested form may be a part): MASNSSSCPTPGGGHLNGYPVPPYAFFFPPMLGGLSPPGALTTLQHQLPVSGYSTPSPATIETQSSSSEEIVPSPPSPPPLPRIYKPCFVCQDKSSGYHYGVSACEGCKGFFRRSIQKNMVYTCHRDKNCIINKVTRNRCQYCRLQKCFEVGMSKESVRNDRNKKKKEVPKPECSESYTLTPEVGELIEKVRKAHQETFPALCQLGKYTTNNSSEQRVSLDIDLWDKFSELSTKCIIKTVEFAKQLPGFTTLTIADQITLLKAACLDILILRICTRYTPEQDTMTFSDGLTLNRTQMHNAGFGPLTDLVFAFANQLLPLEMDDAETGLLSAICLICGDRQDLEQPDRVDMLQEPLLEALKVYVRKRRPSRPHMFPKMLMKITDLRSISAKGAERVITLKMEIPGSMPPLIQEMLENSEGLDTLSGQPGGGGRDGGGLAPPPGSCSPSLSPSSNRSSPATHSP

O=C(Nc1ccccc1)c1cc([N+](=O)[O-])ccc1Cl
active: [3] 19.8 µM | [4] 3.82 µM
inactive: [1] | [2] | [5] | [6] | [7] | [8]

CCCCCCCCCCCCCOS(=O)(=O)O
inactive: [2] | [6]
active: [1] 3.35 µM | [3] 12 µM | [9] 12.9 µM

CCCCCC(CO)CCC (stereo not drawn)
inactive: [1] | [2] | [10] | [11] | [3] | [4] | [12] | [5] | [6] | [9]

C=CC(C)(CCC=C(C)C)OC=O (stereo not drawn)
inactive: [1] | [2] | [3] | [4] | [5] | [6]

CC(CCO)CCCC(C)(C)O (stereo not drawn)
inactive: [1] | [2] | [3] | [4] | [6] | [7] | [8]

CCCCCCCCCCC(CO)CCCCCCCC (stereo not drawn)
inactive: [1] | [2] | [3] | [4] | [8]

NC(=O)c1ccccc1Cl
inactive: [1] | [2] | [3] | [5] | [6] | [7] | [9]

Cc1ccc2n[nH]nc2c1
not listed: [5] | [7] | [10] | [11] | [12]
inactive: all other assays above

CCCCOCCOCCSC#N
inactive: [1] | [2] | [6] | [7] | [9]
active: [3] 19.8 µM | [4] 3.36 µM

Cc1ccc(C(=O)c2cc(O)c(O)c([N+](=O)[O-])c2)cc1
active: [3] 17.5 µM
inactive: [1] | [2] | [4] | [7] | [9] | [8]

O=C1CCCCCCCCCCOCCCCO1
active: [1] 40 µM | [3] 59.3 µM
inactive: [2] | [11] | [4] | [12] | [5] | [7] | [9]

CCCCCCC#CC(=O)OC
inactive: [1] | [2] | [4] | [5] | [7] | [8]
active: [3] 5.61 µM

CC(C=O)Cc1ccc(C(C)C)cc1 (stereo not drawn)
inactive: [2] | [3] | [4] | [9]
active: [1] 49.1 µM
